Hit rate of the full screen: of about 13,000 compounds, about 3,200 (25%) showed an effect of 50% or more. This is one part of the list.
These compounds were tested on P. falciparum stage V gametocytes. Details: 48 h, 5 µM; inhibitor.
Set-up: BacTiter-Glo ATP luminescence viability of purified stage V gametocytes in 384-well plates, per cent inhibition versus DMSO
In the case of Cc1cc(N2Cc3ccccc3C2)nc(Nc2cccc(C#N)c2)n1 [TCMDC-134199], the “% Inhibition” value is reported as -14.79%.
With CCNC(=O)N1CCN(c2nc(-c3ccccc3)nc(COC)c2Cc2ccc(C)cc2)CC1 [TCMDC-124783] the “% Inhibition” value was 37.5%.
With CCCCCC(C)N=C(Nc1ccc([N+](=O)[O-])cc1O)Nc1ccccc1Br (stereo not drawn) [TCMDC-140073] the “% Inhibition” value was -48.06%.
In the case of COc1cc2c(=O)c(Cc3ccc(Cl)cc3)c(C)[nH]c2cc1F [TCMDC-137280], the “% Inhibition” value is reported as 22.18%.
In the case of Cc1cc(Cl)c(S(=O)(=O)NC(C)(C)C)cc1OCC(=O)NC1CCCCC1 [TCMDC-124352], the “% Inhibition” value is reported as -13.59%.
With CCCCOC(=O)c1ccc(Nc2cc(C)nc3ccc(OC)cc23)cc1 [TCMDC-124192] the “% Inhibition” value was 8.663%.
In the case of CCCCNC[C@@H](O)[C@H](Cc1ccccc1)NC(=O)c1cc2c3c(c1)c(CC)cn3CCS(=O)(=O)N2C [TCMDC-135802], the “% Inhibition” value is reported as 53.96%.
In the case of O=C1CCCN1CCCNCc1ccc(-c2cccc(-c3nc4ccc(C(F)(F)F)cc4[nH]3)c2)cc1 [TCMDC-132752], the “% Inhibition” value is reported as -22.52%.
For O=C(NCCCCCN1CCC(c2c[nH]c3ccccc23)C1)Nc1ccc(Cl)c(Cl)c1 (stereo not drawn) [TCMDC-139169], the “% Inhibition” value was -42.12%.
With Cc1[nH]c(C)c(-c2ccc(OCc3ccc(F)cc3)cc2)c(=O)c1Br [TCMDC-138928] the “% Inhibition” value was 4.156%.
For CC(CN1CCN(C)CC1)C(=O)Nc1ccc(-c2csc(-c3nc4ccccc4[nH]3)c2)cc1 (centres unmarked) [TCMDC-132391], the “% Inhibition” value was 31.65%.
In the case of COc1ccc(NC(=O)NC2CCN(CCCOc3cc(C)nc4ccccc34)CC2)cc1OC [TCMDC-136281], the “% Inhibition” value is reported as 77.42%.
c1cc2nc(CCCc3nc4ccc(C5=N[C@H]6CCCC[C@H]6N5)cc4[nH]3)[nH]c2cc1C1=N[C@@H]2CCCC[C@@H]2N1 [TCMDC-137234] was tested, and the “% Inhibition” value was -8.612%.
In the case of COc1ccc(NC(=O)/C=C/c2ccccc2Cl)cc1OCCN1CCC(N(C)C)CC1 [TCMDC-140755], the “% Inhibition” value is reported as 36.26%.
CCNc1cc(C(=O)N[C@@H](Cc2ccc(Cl)cc2)[C@H](O)CNC2CCCCC2)cc(N2CCCCS2(=O)=O)c1 [TCMDC-135201] was tested, and the “% Inhibition” value was 29.54%.
In the case of COc1cccc(CNCC(C)(C)c2nc(-c3ccc(Cl)c(O)c3)c(-c3ccncc3)[nH]2)c1 [TCMDC-140687], the “% Inhibition” value is reported as -54.89%.
For COc1cc(C2CCCCC2)c(OC)cc1CC1c2cc(O)c(Cl)cc2CCN1C (stereo not drawn) [TCMDC-137539], the “% Inhibition” value was -5.034%.
In the case of CCc1cn2c3c(cc(C(=O)N[C@@H](Cc4ccccc4)[C@H](O)CNC4CCCCC4)cc13)N(CC)S(=O)(=O)CC2 [TCMDC-135572], the “% Inhibition” value is reported as 99.29%.
O=C(NCCNc1ccnc(Nc2ccc(F)cc2)n1)c1cc2ccccc2s1 [TCMDC-133637] was tested, and the “% Inhibition” value was -20.49%.
For CN1CCC(NCc2cccc(-c3cccc(-c4nc5ccc(C(F)(F)F)cc5[nH]4)c3)c2)CC1 [TCMDC-132735], the “% Inhibition” value was 38.83%.
With O=C(NC(NC(=S)Nc1ccc([N+](=O)[O-])cc1)C(Cl)(Cl)Cl)c1cccc(Cl)c1 (centres unmarked) [TCMDC-124130] the “% Inhibition” value was -46.64%.
For COc1ccc(CNc2nccc3ccc(-c4ccc5nccn5c4)cc23)cc1 [TCMDC-133417], the “% Inhibition” value was -35.58%.
For O=C(Nc1ccc(-c2nc3ccccc3[nH]2)cc1)C1CCN(Cc2ccccc2)CC1 [TCMDC-124891], the “% Inhibition” value was -65.72%.
CO/C(=C\C=C\c1cc2cc(Cl)c(Cl)cc2[nH]1)C(=O)NC1CC2CCCC(C1)N2C (centres unmarked) [TCMDC-139067] was tested, and the “% Inhibition” value was 19.33%.
For CC(=O)N(C)c1ccc(C(=O)Nc2cccc(-c3cccc(-c4nc5c(C)cccc5[nH]4)c3)c2)cc1 [TCMDC-136850], the “% Inhibition” value was -24.43%.
For Cn1cncc1-c1ccc2c(-c3ccsc3)cnc(N)c2c1 [TCMDC-135368], the “% Inhibition” value was 3.201%.
For CCCC[C@@H](C(=O)NCc1ccccc1C(F)(F)F)N1C(=O)CCC1C(=O)Nc1ccc([N+](=O)[O-])cc1 (some centres unmarked) [TCMDC-141409], the “% Inhibition” value was 20.34%.
COc1cccc(C(=O)NC(c2ccccc2OC)c2cc(Cl)c3cccnc3c2O)c1 (centres unmarked) [TCMDC-125612] was tested, and the “% Inhibition” value was 79.98%.
Cn1nc(-c2ccc(Cl)cc2)c2cc(C(=O)NCCN3CCOCC3)sc21 [TCMDC-124416] was tested, and the “% Inhibition” value was 0.2691%.
CS(=O)(=O)c1ccc(-c2cnc(N)c(-c3ccc(O)cc3)c2)cc1 [TCMDC-133348] was tested, and the “% Inhibition” value was 24.96%.
In the case of COc1ccc(CNCc2ccccc2)cc1-c1ccc(S(=O)(=O)NCCN2CCCC2)c(C)c1 [TCMDC-132272], the “% Inhibition” value is reported as 107.1%.
O=C(Nc1ccc([N+](=O)[O-])cc1Cl)c1cc(Br)cc(Cc2ccccc2)c1O [TCMDC-124004] was tested, and the “% Inhibition” value was 12.42%.
For O=C(N[C@@H](Cc1ccccc1)C(=O)NCc1cccc2ccccc12)c1ccc(O)c(-c2ccc(Cl)c(Cl)c2)c1 [TCMDC-140877], the “% Inhibition” value was 23.34%.
NC1CCCN(Cc2cccc(-c3ccc(-c4nc5ccc(F)cc5[nH]4)cc3)c2)C1 (centres unmarked) [TCMDC-133855] was tested, and the “% Inhibition” value was 20.47%.
In the case of COc1cccc(Nc2nc(Nc3cccc(C#N)c3)cc(-c3ccncc3)n2)c1 [TCMDC-133447], the “% Inhibition” value is reported as 6.387%.
With Nc1ccc(-c2nc3cc(C4=N[C@H]5CCCC[C@H]5N4)ccc3o2)cc1[N+](=O)[O-] [TCMDC-137253] the “% Inhibition” value was 108.2%.
In the case of O=C(Nc1ccc(Cl)cc1)c1ccc(CN2CCCN(Cc3ccc(F)cc3)CC2)cc1 [TCMDC-136408], the “% Inhibition” value is reported as 63.43%.
For CN1CCN(CC(=O)Nc2ccc(-c3cccc(-c4nc5ccc(F)cc5[nH]4)c3)cc2)CC1 [TCMDC-136973], the “% Inhibition” value was -61.95%.
With Cc1c(CN2CCC(N3CCC(C(=O)NC4CC4)CC3)CC2)[nH]c2c(Cl)cccc12 [TCMDC-124608] the “% Inhibition” value was 11.69%.
In the case of Cc1ccc2[nH]c(-c3ccc(C(=O)NC4CCN(Cc5ccccc5)CC4)cc3)nc2c1C [TCMDC-140449], the “% Inhibition” value is reported as 4.358%.
For O=C(Nc1cc(Cl)cc(Cl)c1)c1cnn(-c2ccc(F)cc2)c1C1CCNCC1 [TCMDC-124410], the “% Inhibition” value was 50.02%.
Cc1cc(Cl)ccc1OC(C)C(=O)N1CCc2ccccc21 (centres unmarked) [TCMDC-123620] was tested, and the “% Inhibition” value was -14.46%.
For CC[C@H]1CN2CC[C@H]1C[C@H]2[C@H](O)c1cc(-c2ccc(Cl)c(Cl)c2)nc2ccc(OC)cc12 [TCMDC-141216], the “% Inhibition” value was 98.02%.
Cc1ccc(C)c(CN2CCC(CNC(=O)c3cc4ccc5cccnc5c4[nH]3)CC2)c1 [TCMDC-125280] was tested, and the “% Inhibition” value was 17.56%.
